# According to PubChem BioAssay (NCATS):
# Records with an inconclusive call do not appear. Active and inactive are the calls of the source. Unless noted, the call rests on the fitted dose curve; in most records, active means well fitted cell-killing curve with a large enough effect; inconclusive means small, poorly fitted or top-dose-only effect, or effect the other way; inactive means no such curve, though single readings can be large or run the other way.
# What was measured:
# [1] = Quantitative High-Throughput drug screen in 47 multiple myeloma cell lines against the NCATS MIPE library collection: PE2_PLB cell viability assay (AID 1919869); further: nearly all actives have a fitted effect of over 35% in size
# How it was run: (§1)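 Myeloma cells (500/well) treated with MIPE 4.0 compounds for 48 h at 37 °C, 5% CO2. Viability read as ATP via CellTiter-Glo luminescence after 5 min at RT; DMSO-only wells = 100%, media-only = 0% viability.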
# [2] = Quantitative High-Throughput drug screen in 47 multiple myeloma cell lines against the NCATS MIPE library collection: PCM6_Riken cell viability assay (AID 1919870); further: nearly all actives have a fitted effect of over 30% in size
# How it was run: as §1
# [3] = Quantitative High-Throughput drug screen in 47 multiple myeloma cell lines against the NCATS MIPE library collection: RPMI8226_ATCC cell viability assay (AID 1919871); further: nearly all actives have a fitted effect of over 30% in size
# How it was run: as §1
# [4] = Quantitative High-Throughput drug screen in 47 multiple myeloma cell lines against the NCATS MIPE library collection: OPM2_DSMZ cell viability assay (AID 1919872); further: nearly all actives have a fitted effect of over 30% in size
# How it was run: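 Relative luminescence from CellTiter-Glo served as the viability signal, referenced to DMSO-treated (100%) and cell-free medium (0%) controls. Treatment lasted 48 hours at 37C with 500 cells per well.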
# [5] = Quantitative High-Throughput drug screen in 47 multiple myeloma cell lines against the NCATS MIPE library collection: KMS11_JCRBsus cell viability assay (AID 1919873); further: nearly all actives have a fitted effect of over 50% in size
# How it was run: as §1
# [6] = Quantitative High-Throughput drug screen in 47 multiple myeloma cell lines against the NCATS MIPE library collection: KMS28BM_JCRB cell viability assay (AID 1919874); further: nearly all actives have a fitted effect of over 35% in size
# How it was run: as §1
# [7] = qHTS drug screen for cell cycle checkpoint inhibitors in PARPi-resistant BRCA-mutant ovarian cancer cell lines. (AID 1963452; calls by dose curve); settings: PEO1/OlaR viability, CellTiter-Glo luminescence, 96 h; for Z-AUC: stronger effect = lower value
# How it was run: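 PEO1, PEO4 and PEO1/OlaR ovarian cancer cells, 600 per well, exposed 96 h at 37C to a dilution series. Viability read by CellTiter-Glo luminescence, normalized to DMSO and empty wells; activity summarized as Z-AUC.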
# [8] = qHTS for identification of novel therapeutic agents for treatment of microphthalmiaassociated transcription factor (MiT) renal cell carcinoma (RCC) (AID 1963991; calls by dose curve); settings: CellTiter-Glo, 48 h; for Potency: active = Z-AUC below -0.8 in all three lines; for z-score: stronger effect = lower value
# How it was run: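 Three TFE3-fusion RCC cell lines (UOK109, UOK124, UOK145), 500 cells/well, were exposed to the 1912-compound MIPE 4.0 library for 48 hours at 37 C. Viability was read by CellTiter-Glo luminescence, normalised to DMSO (100%) and empty wells (0%), with 11-concentration curve fits.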
# [9] = measured here: PEO1 parental Z-AUC
# [10] = TFE3-RCC UOK109 viability, measured here: UOK109 Z-AUC
# [11] = TFE3-RCC viability, measured here: UOK124 Z-AUC
# [12] = TFE3-RCC viability, measured here: UOK145 Z-AUC
# Potency means the concentration at half of the fitted maximal effect.
SMILES,Potency [1],Potency [2],Potency [3],Potency [4],Potency [5],Potency [6],Z-AUC [7],"Z-AUC [7, 9]",Z-AUC ([7]; measured here: PEO4 Z-AUC),Potency ([8]; TFE3-RCC UOK109 viability),"z-score [8, 10]","z-score [8, 11]","z-score [8, 12]",Potency [7]
Nc1nc(F)nc2c1ncn2[C@@H]1O[C@H](CO)[C@@H](O)[C@@H]1O,209 nM (active),264 nM (active),418 nM (active),833 nM (active),296 nM (active),526 nM (active),0.0458 (inactive),0.0902,0.704,372 nM (active),-1.54,-1.3,-1.61,
OC(Cn1cncn1)(Cn1cncn1)c1ccc(F)cc1F,inactive,inactive,5260 nM (active),,inactive,inactive,-0.0807 (inactive),0.99,1.12,,0.751,0.906,-0.107,
CNS(=O)(=O)Cc1ccc2[nH]cc(CCN(C)C)c2c1,14800 nM (active),inactive,inactive,inactive,inactive,inactive,,,,,0.748,0.938,0.747,
CCCc1nc(C)c2c(=O)[nH]c(-c3cc(S(=O)(=O)N4CCN(CC)CC4)ccc3OCC)nn12,5900 nM (active),5260 nM (active),9350 nM (active),5900 nM (active),2960 nM (active),,1.15 (inactive),0.477,0.621,,,,,
CC(C)C[C@H](NC(=O)[C@H](CCc1ccccc1)NC(=O)CN1CCOCC1)C(=O)N[C@@H](Cc1ccccc1)C(=O)N[C@@H](CC(C)C)C(=O)[C@@]1(C)CO1,1 nM (active),1 nM (active),16.6 nM (active),16.6 nM (active),5.3 nM (active),5.3 nM (active),,-3.02,-2.77,1480 nM (active),-1.85,-2.71,-3.3,9.8 nM (active)
C[C@@H]1CN(c2c(F)c(N)c3c(=O)c(C(=O)O)cn(C4CC4)c3c2F)C[C@H](C)N1,inactive,inactive,inactive,inactive,inactive,,1.35 (inactive),1.39,1.15,,1.8,2.67,1.6,
CCC(=O)O[C@]1(C(=O)CCl)[C@@H](C)C[C@H]2[C@@H]3CCC4=CC(=O)C=C[C@]4(C)[C@@]3(F)[C@@H](O)C[C@@]21C,inactive,inactive,5.9 nM (active),inactive,,inactive,-0.206 (inactive),0.492,-0.658,,,,,
O=C(O)CSCC(=O)NC1CCSC1=O (configuration not stated),inactive,inactive,inactive,,inactive,inactive,-0.00872 (inactive),0.644,0.13,,0.815,0.223,1.5,
CCCOc1ccc(C(=O)OCCN(CC)CC)cc1N,inactive,inactive,inactive,inactive,14800 nM (active),,1.6 (inactive),1,0.987,,,,,
